Experimental data published in the supplement of paper PMC12819154, “High-throughput peptide-centric local stability assay extends protein–ligand identification to membrane proteins, tissues and bacteria” (Nature Structural & Molecular Biology, 2025).

Each target was assayed with Nc1ncnc2c1ncn2[C@@H]1O[C@H](COP(=O)(O)OP(=O)(O)OP(=O)(O)O)[C@@H](O)[C@H]1O [adenosine 5'-triphosphate] (assay: log2 fold change of tryptic peptide abundance, ligand vs vehicle (limited proteolysis) (log2 ratio); higher = more trypsin-susceptible (destabilized)). Conditions: ligand concentration: 5 mM; sample: E. coli desalted lysate; replicate design: treated before aliquoting.
Protocol: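 HT-PELSA: desalted E. coli K-12 BW25113 lysate (with 12 mM MgCl2) incubated with 5 mM ATP (pH 7) or water for 30 min at 25 C, then a 4 min trypsin pulse at 22 C. Peptides were quantified by DIA-MS (4 replicates). Value is the peptide log2 fold change (treated/control); negative = stabilized. Scale: negative = ligand-stabilized region.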
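Also: lysate desalted by size exclusion to strip endogenous ATP, peptide intensities built from DIA-NN precursor signals, and peptides missing any value discarded before comparison.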

Target	log2 fold change
UniProt P36771 (peptide sequence: AGLGVTARPVEMMSPDLR, peptide start residue: 231)	0.543
UniProt P08394 (peptide sequence: HCYPLPR, peptide start residue: 171)	1.13
UniProt P75745 (peptide sequence: QLLWGNR, peptide start residue: 167)	-0.312
UniProt P00550 (peptide sequence: GASPLSAGDVTNDLSHVRK, peptide start residue: 361)	0.413
UniProt P32703 (peptide sequence: AATAEVAIVAIQK, peptide start residue: 440)	1.52
UniProt P10371 (peptide sequence: DYGNDPLPR, peptide start residue: 26)	-0.955
UniProt P27300 (peptide sequence: SVDAVIVNGGVPR, peptide start residue: 190)	-2.1
UniProt P76206 (peptide sequence: FEFGPGVR, peptide start residue: 152)	1.15
UniProt P21345 (peptide sequence: EVLGKFDKTADQ, peptide start residue: 426)	-1.41
UniProt P10907 (peptide sequence: ILELDGLLK, peptide start residue: 121)	-0.369
UniProt P77544 (peptide sequence: QIQAWLR, peptide start residue: 104)	0.878
UniProt P0A9P6 (peptide sequence: RFMKEPQEVR, peptide start residue: 200)	-2.4
UniProt P37769 (peptide sequence: LMANEWAK, peptide start residue: 171)	-0.444
UniProt P33599 (peptide sequence: QDLEMEALTFKPEEWGMKR, peptide start residue: 186)	-1.6
UniProt P21151 (peptide sequence: ISTTLLNLMERK, peptide start residue: 352)	0.834
UniProt P0AEK2 (peptide sequence: ALSDDQRAGILAQVPAGR, peptide start residue: 191)	0.83
UniProt P35340 (peptide sequence: MTLTEIVAKIDTGAEKR, peptide start residue: 186)	1.22
UniProt P39830 (peptide sequence: GANQVVMGER, peptide start residue: 528)	1.21
UniProt P21514 (peptide sequence: NPIPVTPEAR, peptide start residue: 237)	-2.06
UniProt P76422 (peptide sequence: NTHGTGCTLSAALAALRPR, peptide start residue: 207)	-1.45

Target	log2 fold change
UniProt P30844 (peptide sequence: NLVENAHR, peptide start residue: 260)	-1.02
UniProt P29013 (peptide sequence: SREEYLQSQVNMLWR, peptide start residue: 204)	-0.636
UniProt P77795 (peptide sequence: IEQVDSPR, peptide start residue: 213)	-0.95
UniProt P31660 (peptide sequence: SGNDLHYR, peptide start residue: 38)	1.29
MurD (peptide sequence: YLNGDNVR, peptide start residue: 359) (UniProt P14900)	-1.33
UniProt P77171 (peptide sequence: GRQGAQLTLPGEQFLTHAVR, peptide start residue: 61)	0.909
UniProt P76245 (peptide sequence: TPFVAHPALHS, peptide start residue: 331)	1.1
UniProt P76556 (peptide sequence: IAFVGSVGAGK, peptide start residue: 4)	-0.693
UniProt P52101 (peptide sequence: AMIFEPFFQGSHQR, peptide start residue: 414)	0.36
UniProt P0AEC3 (peptide sequence: FTQQGQVTVR, peptide start residue: 413)	-2.53
UniProt P37747 (peptide sequence: DKDSLASK, peptide start residue: 216)	-0.827
UniProt P21645 (peptide sequence: KTAALVMNIDDMSKR, peptide start residue: 315)	-0.565
UniProt P77499 (peptide sequence: SVNVGFSGGEK, peptide start residue: 141)	-0.896
UniProt P23862 (peptide sequence: KRIQHQDFER, peptide start residue: 111)	1.03
UniProt P31475 (peptide sequence: AHLNTLMAEMAALKENFRR, peptide start residue: 132)	0.66
UniProt P25516 (peptide sequence: KTLGLTGEEK, peptide start residue: 823)	-0.721
UniProt P37636 (peptide sequence: QDYDTAR, peptide start residue: 137)	0.264
UniProt P27126 (peptide sequence: IGMDNAWLGR, peptide start residue: 45)	-0.467
UniProt P27431 (peptide sequence: EMMLELINQPEHFK, peptide start residue: 252)	0.714
UniProt P43340 (peptide sequence: KIQVTELDLYRR, peptide start residue: 34)	1.23
